High-throughput results from PubChem BioAssay.
Sampled rows, rich in hits. Any-hit rate of the full collection: about 5.9%.
ATXN2 expr inh: reduces ATXN2 reporter expression in HEK-293 cells | AID 1745845 | 360,000 compounds, 0.72% hits | HEK-293 ATXN2-luciferase reporter, luminescence, 24 h | Potency, µM (doses to about 57 µM), for the others: at the highest dose activity change, negative = inhibition, most hits filed as inhibitors; further: on the % scale 0 is the no-effect control and ±100 the full control effect; nearly all actives have a fitted effect of over 55% in size
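ATXN2-luciferase reporter cells (luciferase flanked by upstream and downstream ATXN2 gene portions) were treated 24 h at 37 °C with compounds at up to 57 uM. SteadyGlo luminescence gave expression; GF-AFC fluorescence gave viability.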
HepG2 tox: counter-screen for TGF-b inhibitors: cytotoxicity in HepG2 cells. AID 588856. Potency, µM (series often up to 46.1 µM), without a hit: at the highest dose activity change, negative = cytotoxicity, most hits filed as cytotoxic. 410,000 compounds, 0.76% hits. HepG2 CAGA-GFP viability, ATP luminescence, 18 h
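HepG2 CAGA-GFP cells (1000/well, DMEM with 1% FBS) received compound, then TGF-beta at 500 pg/mL final, and were incubated 18 hours at 37 degrees C. Viability was read by CellTiter-Glo luminescence. Media-only wells were set as complete cell-killing and DMSO as no toxicity.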
TGFb SMAD3 inh: TGF-b pathway inhibition. HepG2 CAGA-GFP TGF-b/SMAD3 reporter, GFP fluorescence, 18 h; TGF-beta stimulated, 500 pg/mL final. Potency, µM (highest dose often 46.1 µM), inactives show at the highest dose activity, negative = inhibition, most hits filed as inhibitors. 410,000 compounds, 1.2% hits. AID 588855; further: on the % scale 0 is the no-effect control and ±100 the full control effect; nearly all actives have a fitted effect of over 65% in size
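Using HEPG2 CAGA-GFP reporter cells at 1000 cells/well, we pinned test compounds, stimulated with recombinant TGF-beta (500 pg/mL final) and measured total well GFP after 18 h.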
S2 tox: cell viability loss in ATXN counter-screen. S2 cells (HEK-293 line with an ATXN2-luciferase reporter) viability, CellTiter-Fluor protease fluorescence, 24 h. Potency, µM (titrated, usually from 56.7 µM), usual class: cytotoxic. 400,000 compounds, 0.49% hits; further: nearly all actives have a fitted effect of over 40% in size
KB-3-1 cytotox: KB-3-1 parental cell cytotoxicity; KB-3-1 viability, CellTiter-Glo ATP luminescence, 72 h; 400,000 compounds, 1.4% hits; AID 1347075; Potency, µM (top dose mostly 46.1 µM), usual class: cytotoxic; further: on the % scale 0 is the no-effect control and ±100 the full control effect; nearly all actives have a fitted effect of over 60% in size
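Parental KB-3-1 viability, qHTS format: 72 h compound exposure, 37 °C; CellTiter-Glo; media-only wells and DMSO plates as controls; concentration-effect fits on corrected data.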
KB-V1 MDR tox: KB-V1 MDR subline cytotoxicity. Potency, µM (top dose mostly 46.1 µM), hits mostly cytotoxic. AID 1347076. KB-V1 MDR cells viability, CellTiter-Glo, 72 h. 400,000 compounds, 3.4% hits; further: on the % scale 0 is the no-effect control and ±100 the full control effect; nearly all actives have a fitted effect of over 60% in size
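Following 72 h at 37 degrees C with compound, KB-V1 cell viability was read by CellTiter-Glo luminescence, medium being phenol-red-free DMEM plus 10% FBS; concentration-response parameters came from normalized, curve-fitted qHTS data.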
* marks the source's active call; other numbers are inactive results; i = inactive; ? = inconclusive; · = no result shown; ! = not confirmed by another sample; [ ] = remark or other dose. The call rests on the fitted dose curve; in most records, active means well fitted curve in the direction sought with a large enough effect; inconclusive means small, poorly fitted or top-dose-only effect, or another doubt; inactive means no such curve, though single readings can be large; an effect the other way counts as inactive or inconclusive. Potency means the concentration at half of the fitted maximal effect.

SMILES	ATXN2 expr inh	HepG2 tox	TGFb SMAD3 inh	S2 tox	KB-3-1 cytotox	KB-V1 MDR tox
C/C=C(/CC[C@@H](C)[C@H]1CC[C@H]2C3=CC[C@H]4[C@H](C)[C@@H](O)CC[C@]4(C)[C@H]3CC[C@]12C)C(C)C	·	·	·	i	·	·
CC1(C(=O)NCc2ccccc2Br)CCN1Cc1csc2ccccc12 (stereo not given)	?	-34%	?	i	i	?
CCc1ccc(C(=O)c2cn(CC(=O)Nc3ccc(OC)c(OC)c3)c3ccc(C)cc3c2=O)cc1	9%	0%	-31%	i	i	i
CCOC(=O)c1c(C)c(C(=O)N2CCN(c3cccc(Cl)c3)CC2)c(C)n1C	-22%	-17%	0%	i	i	10µM*
O=C(c1cccc(N2CCCC2=O)c1)N1CCN(c2ccc(F)cc2)CC1	8%	5%	3%	i	i	?
c1ccc2c(c1)Cc1cc(CN3CCOCC3)ccc1-2	47%	1%	11%	i	i	21µM*
COc1ccc(-n2c(C)c3c(OC)cccc(=O)c3c2C)cc1	28%	4%	-9%	i	i	18µM*
COc1ccc(NC(=O)COc2cccc3c2CCN(Cc2cccnc2)C3=O)c(OC)c1	-25%	-34%	?	i	i	5.2µM*
CN1Cc2cc(C(=O)N3CCC(C4CCNCC4)CC3)ccc2NC(CC(=O)O)C1=O (stereo not given)	11%	·	·	i	·	·
CCCCN(CC)S(=O)(=O)c1ccc(C(=O)N(CCCN(C)C)c2nc3cc(C)cc(C)c3s2)cc1	?	-178%	?	?	?	26µM*
COc1cc(CNCCO)cc(Cl)c1OCc1ccc(Cl)cc1Cl	16µM*	-190%	22µM*	35µM*	i	i
COc1cc2c(-c3ccccc3)c(C)oc2cc1/C=N/NC(N)=S	·	6.3µM*	?	i	i	i
COc1ccc(/C=C(/NC(=O)c2ccccc2)c2nc3ccccc3[nH]2)cc1OC	6%	-1%	1%	i	i	i
COc1ccc(Cn2c(=O)[nH]c3cc(C(=O)N4CCN(c5cc(C)ccc5C)CC4)ccc3c2=O)cc1	4%	-16%	?	?	i	i
Cc1cccc(N2CCN(C(=O)c3cccc(N4CCCC4=O)c3)C(C)C2)c1 (stereo not given)	·	11%	18%	i	2.6µM*	?
CCOC(=O)c1ccc(NC(=O)c2c(NCc3sccc3C)sc3c2CCC(C)C3)cc1 (stereo not given)	-32%	-39%	14µM*	?	i	i
CCOC(=O)C[C@H]1c2ccccc2S(=O)(=O)N1Cc1cccc(C(F)(F)F)c1	-11%	-22%	-18%	i	16µM*!	10µM*!
ClC(Cl)(Cl)c1nc(N/N=C/c2ccncc2)c2ccccc2n1	-6%	0%	-4%	i	i	i
Cc1ccc(-c2nc(CCNC(=O)c3ccc(C)c(C)c3)cs2)cc1	·	-10%	-18%	·	·	·
Cc1ccc(Oc2ccc(S(=O)(=O)NCC(C)(C)N3CCOCC3)cc2)cc1	-20%	-3%	?	i	?	12µM*
COc1ccc(Cc2noc(CN3CCC(c4ccncc4)CC3)n2)cc1OC	·	11%	-9%	i	?	18µM*
O=C1NC(Cc2ccccc2)c2nc3cc(F)c(F)cc3c(=O)n2-c2cc3ccccc3cc21 (stereo not given)	-32%	-21%	-2%	?	15µM*	?
Cc1snc(S(=O)(=O)/C(C#N)=N\Nc2ccccc2)c1C#N	0%	-18%	2%	i	i	i
Nc1cc(C(=O)O)c(N)c2c1C(=O)c1ccccc1C2=O	?	-11%	?	14µM*	?	i
CCCNC(=O)c1ccc(CN2CCc3ccccc3C2)cc1	7%	-16%	-1%	i	i	?
SMILES	ATXN2 expr inh	HepG2 tox	TGFb SMAD3 inh	S2 tox	KB-3-1 cytotox	KB-V1 MDR tox
Cc1cc(O)c(C)c(O)c1/C=N/NC(=O)c1cccnc1	11µM*	-11%	-4%	i	?	i
CCn1c2c(c(=O)n3ncc(C(=O)Nc4ccc(OC(F)(F)F)cc4)c13)CN(Cc1ccc(OC)cc1)CC2	15%	-17%	?	i	i	i
O=C(Nc1ccccc1-c1nnc(SCc2ccccc2)o1)c1ccccc1	0%	-15%	0%	i	i	15µM*
CCc1nc2c(sc3nc4c(cc32)COC(C)(C)C4)c(=O)n1Cc1ccccc1	10%	-12%	-14%	i	i	?
CCCCc1c(C)c2ccc(OC)c(/C(C)=N\O)c2oc1=O	8%	-22%	-13%	i	?	5.8µM*
CCc1nc2ccccc2c(=O)n1NC(=O)c1c(O)c2ccccc2n(CC)c1=O	-24%	-30%	4%	i	?	8.2µM*
O=C(Cn1c(=O)nc(-c2ccccc2)c2cc(Cl)ccc21)NCc1ccccc1	·	1%	-7%	·	·	·
COc1cccc(C(C(=O)NC2CCCC2)N2CCN(c3cc(C)ccc3C)CC2)c1OC (stereo not given)	·	·	·	·	?	16µM*
COc1cc(N=Nc2ccc(C(=O)N(C)C)cc2)c(C)cc1N	58%	-9%	16%	i	i	i
COCCNC(=O)c1ccc2c(c1)nc(C)n2-c1cccc(Cl)c1	8%	-4%	-17%	i	i	i
O=C(NCCO)c1cn(C2CCN(Cc3c(F)cccc3Cl)CC2)nn1	·	·	·	i	·	·
COc1ccccc1NC(=O)Cn1c(=O)n(Cc2ccc3c(c2)OCO3)c(=O)c2oc3ccccc3c21	·	0%	4%	·	·	·
CCOC(=O)c1cccc(NS(=O)(=O)c2cc(-c3cnc(C4CC4)o3)ccc2C)c1	-32%	-49%	18µM*	?	i	i
Cc1ccc(NC(=O)Cn2c(=O)n(Cc3ccccc3)c(=O)c3sc4ccccc4c32)cc1	·	3%	-1%	·	·	·
CC[C@]12CCCN3CCc4c(n(c5ccccc45)C(=O)C1)[C@@H]32	?	-19%	-4%	?	?	4.1µM*
COc1ccc(S(=O)(=O)c2cnc3cc(OC)c(OC)cc3c2N2CCCC(C)C2)cc1 (stereo not given)	?	-22%	?	?	?	i
